Hits are enriched below; roughly 4.8% of the tested compounds scored in any of these assays.
Mot1-301 SUMO: inhibitors of SUMOylation pathway: yeast Mot1-301 growth rescue; growth rescue, % at 18.8 µM; AID 2716; S. cerevisiae Mot1-301 growth rescue, ATP luminescence, 38.5C; percent above DMSO median, 100 means doubled; hit rate 1% among 320,000;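 active = every valid replicate shows activation above 250% relative to neutral control wells; inactive = the rest, any valid replicate at or below 250%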;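 note: OY570 slx delta 5 strain wells were the positive control but not used for scaling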
ALR inh: blocks human ALR sulfhydryl oxidase activity. P55789. purified ALR, DTT oxidation, H2O2 HRP-luminol luminescence. inhibition, % (no concentration beside the values). hit rate 3.8% among 290,000;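 active = mean replicate inhibition above about 79%, with every replicate also reaching it, limit read from the data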
Target sequence (P55789 whole entry, looked up): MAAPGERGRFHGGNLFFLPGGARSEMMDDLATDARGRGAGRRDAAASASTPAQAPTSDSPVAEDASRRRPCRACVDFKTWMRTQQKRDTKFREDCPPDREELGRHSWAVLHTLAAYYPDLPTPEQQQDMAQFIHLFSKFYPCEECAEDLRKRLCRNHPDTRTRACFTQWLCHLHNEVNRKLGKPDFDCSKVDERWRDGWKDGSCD
AI-2 QS mod: modulates the Vibrio harveyi AI-2 quorum sensing system; AID 2094; Vibrio harveyi JMH597 AI-2 luminescence/OD600 ratio, 9 h; active compounds read low; strain lacks LuxN and CqsS sensors; 0 = neutral-control median; hit rate 0.4% among 300,000; activity change, % at 7.5 µM; in the data active = activity change below about -75%, passing the limit was not always enough;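 note: luminescence divided by OD600 gain over 9 h not by final OD600 alone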
HIF act: HIF pathway transcriptional activation | U2OS HRE-luciferase reporter, luminescence; normalized: DMSO 0%, desferrioxamine 100% | activation, % at 7.5 µM (by protocol) | hit rate 0.32% among 300,000 | AID 1910;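 active = mean activation of at least 10% of the iron chelator positive control signal, with at least half of replicates also reaching 10%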
An asterisk follows results filed as active; ? = inconclusive; / = not tested or not shown.

SMILES	Mot1-301 SUMO	ALR inh	AI-2 QS mod	HIF act
CN1CCN(CCCNC(=O)c2cc3c(-c4ccc(Cl)cc4)nn(C)c3s2)CC1	/	/	5	/
CCc1nc(SCC(=O)c2ccccc2)c2ccccc2n1	12	99*	38	?
COCCn1c(=O)[nH]c2cc(C(=O)NCC3CCCO3)ccc2c1=O (stereo unspecified)	-31	-11	23	-1
Cc1ccc(N2CC(C(=O)NCc3n[nH]c(=O)c4ccccc34)CC2=O)cc1 (stereo unspecified)	14	-16	20	-25
CC(Nc1ccc2c(c1)OCCO2)C(=O)N1c2ccccc2CC1C (stereo unspecified)	-1	98*	10	0
Cc1ccc(C2=NC3(CCCC3)N=C2SCC(=O)Nc2ccc3c(c2)OCCO3)cc1	6	99*	41	0
OCCC1CN(Cc2cccn2-c2cccnc2)CCN1Cc1ccc(F)cc1 (stereo unspecified)	358*	-5	44	0
C=CCn1c(SCC(=O)Nc2nc3ccccc3s2)nc(O)c(CC)c1=O	-4	99*	30	0
CC(C)Cc1nc(SCC(=O)N2CCCC2)c2c(=O)n(C)c(=O)n(C)c2n1	-8	-1	6	0
CCOC(=O)C1CCCN(C(=O)CNC(=O)c2ccc(Br)o2)C1 (stereo unspecified)	-3	/	/	/
COc1ccccc1C1=Nn2c(nnc2C2CCCCC2)SC1	354*	-6	/	/
Cc1cc(O)ccc1Nc1nc2ccccc2nc1Nc1ccc(O)cc1C	-26	43	14	2
Cc1cc(Sc2ccc([N+](=O)[O-])cn2)ccc1Br	6	-5	16	0
CCCc1nc2sc3c(c2c(=O)[nH]1)CCCC3	-1	11	13	1
CS(=O)(=O)N(CC(=O)N1CCCCCC1)c1cccc(F)c1	-3	-24	24	-1
CN(C(=O)c1ccc(NC(=O)Cc2ccc(NC(=O)C3CCCN(C(=O)CCc4ccccc4)C3)cc2)cc1)C1CC1 (stereo unspecified)	-10	-3	/	/
COc1ccc(NC2CCCN(C(=O)COc3ccc(C)cc3)C2)cc1 (stereo unspecified)	16	90*	15	0
O=C(O)CC1Sc2nnc(COc3ccc(Cl)cc3)n2N=C1c1ccccc1 (stereo unspecified)	-5	-3	9	0
Oc1cc(O)cc(/C=C/c2ccc(O)c(O)c2)c1	-19	99*	/	/
CC(C)[C@H](NC(=O)c1ccco1)C(=O)OCC(=O)c1ccc(Br)s1	-5	2	/	/
O=C(O)c1cccc(S(=O)(=O)N2CCC(n3nnc4cc(C(F)(F)F)ccc43)CC2)c1	246	5	12	0
O=C(Nc1nc2c(s1)CCCC2)c1ccc(N2C(=O)CCC2=O)cc1	1	97*	4	1
COc1ccc2c(/C=N/Nc3ccc(C(=O)O)cc3)c[nH]c2c1	-15	88*	-33	2
OCn1ncn(-c2ccccc2)c1=S	14	92*	-4	0
CCCn1c(SCC(=O)Nc2cc(Cl)ccc2OC)nc(O)cc1=O	0	98*	/	/
SMILES	Mot1-301 SUMO	ALR inh	AI-2 QS mod	HIF act
CC(C)NC(=O)Nc1cccc2c1O[C@H](CN(C)C(=O)NC1CCCCC1)[C@H](C)CN([C@H](C)CO)C2=O	26	-2	/	/
O=c1c2ccccc2nc2c3ccccc3c(NCCN3CCOCC3)nn12	27	-3	10	26*
Nc1ccc(C(=O)Nc2nc3ccccc3s2)cc1	-5	94*	11	/
COc1ccc(N2CCN(C(=O)c3c(-c4c(F)cccc4Cl)noc3C)CC2)cc1	-4	33	24	0
CNC(=O)c1c(NC(=O)c2cccc(C)c2)sc2c1CCC2	-13	95*	23	-14
COc1ccccc1OCC(=O)Sc1ccc(C)cc1	6	98*	31	0
C=CCOc1cccc(C(=O)N2CCCC(Nc3ccc4c(c3)OCCO4)C2)c1 (stereo unspecified)	8	91*	43	0
O=[N+]([O-])c1cccc(/C=N/n2c(C3CCCCC3)n[nH]c2=S)c1	4	3	30	0
O=C(O)CCc1ccc(-c2cccs2)n1NC(=O)c1ccccc1Br	5	99*	3	0
O=C(O)c1ccc(N(c2ccccc2)c2ccccc2)cc1	-14	99*	/	/
CC(C)(C)NS(=O)(=O)c1ccc(-c2csnn2)s1	5	2	3	0
COc1ccc(C2/C(=C(\O)c3ccc4c(c3)OCCO4)C(=O)C(=O)N2c2nc(C)c(C(C)=O)s2)cc1 (stereo unspecified)	13	7	17	1
O=C(/C=C/c1ccc([N+](=O)[O-])cc1)Nc1cccc(C(=O)Nc2ccccc2C(=O)O)c1	14	91*	/	-1
CC(=O)NNC(=O)c1[nH]c2ccc(Br)cc2c1-c1ccccc1	-26	97*	37	0
O=C(O)/C=C/C(=O)Nc1ccc(OCc2ccccc2)cc1	26	12	3	1
c1ccc(Cn2nnnc2C(c2ccccn2)N2CCN(c3ccccc3)CC2)cc1 (stereo unspecified)	7	98*	12	0
O=S(=O)(c1ccc(NC(=S)N/N=C/c2ccc(O)c(O)c2)cc1)N1CCOCC1	-24	99*	6	0
CCCCN(C)S(=O)(=O)c1ccc(C(=O)Nc2nnc(-c3ccco3)o2)cc1	11	84*	74	0
O=C(O)c1cccc2c(/C=N/Nc3ccccn3)c[nH]c12	5	98*	27	1
CCOC(=O)c1cccc(NC(=O)C2CCCN(S(=O)(=O)c3c(C)nn(C)c3C)C2)c1 (stereo unspecified)	-16	-2	/	/
CCOC(=O)N1CCC(NC(=O)CSCc2nc(-c3ccc(OC)cc3)oc2C)CC1	5	86*	19	0
Cc1c(Cl)cccc1NC(=O)CCN1C(=O)C2CC=CCC2C1=O (stereo unspecified)	158	-4	18	0
COc1cccc(NC(=O)CN(C)C(=O)CSc2ncnc3sc(C)c(C)c23)c1	15	-9	-4	0
O=C(O)CCC(=O)Nc1ccc(N2CCCCCC2)cc1	-9	99*	57	0
COC(=O)c1sccc1NC(=O)c1cccc(OC)c1	-10	-3	2	0
SMILES	Mot1-301 SUMO	ALR inh	AI-2 QS mod	HIF act
O=C(OCC(=O)N1CCN(c2ccccc2)CC1)c1ccc2ccccc2n1	-48	97*	12	0
COc1cccc(CN2C(=O)CCC2(C)C(=O)NCCc2ccc(OC)c(OC)c2)c1 (stereo unspecified)	-13	-8	10	0
CCCCNC(=O)NS(=O)(=O)c1ccc(NC(=O)CCC(=O)c2cccs2)cc1	3	/	2	-1
CCc1cc2c3c(c1)C(C)CC(C)(C)N3C(=O)/C2=C1\SC(=O)NC1=O (stereo unspecified)	1	97*	7	0
Cc1ccc(-n2nc3c(=O)n(C(C)C(=O)NCCC4=CCCCC4)nc(C)c3c2C)cc1 (stereo unspecified)	-16	/	12	0
Cc1cccc(NC(=O)CSc2nc3ccc(N4C(=O)c5ccccc5C4=O)cc3s2)c1C	-12	-15	0	0
CCCCNC(=O)CNC(=S)N(Cc1ccccc1F)C1CCCCC1	-24	/	18	0
C=CCn1c(N)cc(=O)nc1SCC(=O)Nc1ccc2ccccc2c1	-8	99*	44	0

Screening data: PubChem, Broad Institute
